We go through 69 molecules from PubChem BioAssay AID1159554 (Broad Institute, 2015).

In all, about 94,000 compounds went through this assay and about 2,100 (2.2%) were called active. What follows is part of a selection rich in actives, with near analogues and random picks from the rest. Unmarked numbers belong to inactive results. Cut-off read from the data, not from the text of the source: active = activity change below about -80%; inconclusive = no clear call, values can overlap the other calls; inactive = above that.

A short description of the assay: Dd2 malaria parasite growth inhibition – SYBR Green fluorescence, single dose replicates, primary screen (AID 1159554). The note with it: P. falciparum Dd2 growth, 72 h, at 10 µM, hits give low values.
For the molecule `CCCNC(=O)N1CCC2(CC1)CN(Cc1ccccc1)[C@H](CO)c1[nH]c3cc(OC)ccc3c12`, the activity change was -59.4%. As for `C[C@H](CO)N1C[C@H](C)[C@H](CN(C)Cc2ccccc2)Oc2ccc(NC(=O)CCCCCC(=O)Nc3ccccc3N)cc2C1=O`, the figure is -61%; as for `Cc1ccc(S(=O)(=O)Nc2ccc3c(c2)C(=O)N([C@H](C)CO)C[C@H](C)[C@@H](CN(C)S(=O)(=O)c2cn(C)cn2)OCCCC[C@H](C)O3)cc1`, -12.5%; as for `C[C@H](CO)N1C[C@H](C)[C@@H](CN(C)C(=O)C2CC2)Oc2cc(-c3cccc(C#N)c3)ccc2S1(=O)=O`, -26.1%. The result for `COc1ccccc1C#Cc1ccc([C@@H]2[C@H](CO)N3CCCCN(C(=O)C4CCCC4)C[C@@H]23)cc1` reads -47.8%; that for `COc1ccc2c3c([nH]c2c1)[C@H](CO)N(Cc1nccs1)CC31CCN(C(=O)C2CCC2)CC1`, -50%.

Take `CCCNC(=O)N(C)C[C@H]1Oc2cc(-c3ccncc3)ccc2S(=O)(=O)N([C@H](C)CO)C[C@H]1C`: the activity change was 70.9%.

Regarding `COc1ccc2c3c([nH]c2c1)[C@H](CO)N(Cc1nccs1)CC31CCN(Cc2cccnc2)CC1`, the activity change was -58.7%. The result for `C[C@H](CO)N1C[C@H](C)[C@H](CN(C)Cc2ccc(C(=O)Nc3ccccc3N)cc2)Oc2ccc(NS(C)(=O)=O)cc2C1=O` reads -28.4%; that for `CC(C)NC(=O)N(C)C[C@@H]1OCc2ccccc2-c2c(n(C)c3ccccc23)C(=O)N([C@@H](C)CO)C[C@H]1C`, 16%; that for `COC(=O)C[C@H]1CC[C@H](NC(=O)Nc2ccc(C(F)(F)F)cc2)[C@H](CO)O1`, 21.3%.

For the molecule `O=C(NCCN1CCCC1)[C@@H]1N[C@@H]2c3ccc(-c4ccccc4)c(=O)n3C[C@@H]2[C@H]1CO`, the activity change is -12.1%.

With `Cc1ccc(S(=O)(=O)Nc2ccc3c(c2)C(=O)N([C@H](C)CO)C[C@H](C)[C@@H](CN(C)C(=O)Nc2ccc4c(c2)OCO4)OCCCC[C@@H](C)O3)cc1`, the activity change is -34.5%. The result for `C[C@@H]1CCCCO[C@H](CN(C)C(=O)NC2CCCCC2)[C@H](C)CN([C@H](C)CO)C(=O)c2cc(NC(=O)Nc3ccc(F)cc3)ccc2O1` reads -85.2% (active); that for `CCCN(C)C[C@H]1OCCCC[C@H](C)Oc2ccc(NS(=O)(=O)c3ccc(C)cc3)cc2C(=O)N([C@@H](C)CO)C[C@H]1C`, -65.3%; that for `C[C@H]1CN([C@@H](C)CO)C(=O)c2cccc(NC(=O)CCCCCC(=O)Nc3ccccc3N)c2O[C@@H]1CN(C)CC1CCCCC1`, -83.5% (active). As for `COc1cccc(S(=O)(=O)Nc2ccc3c(c2)[C@H]2C[C@H](CC(=O)O)O[C@H](CO)[C@H]2O3)c1`, the activity change was 19%. As to `CCCNC(=O)Nc1ccc2c(c1)C(=O)N(C)C[C@@H](OC)[C@@H](C)CN(Cc1ccccn1)[C@@H](C)CO2`, the activity change was -2.2%. The result for `O=C(NC1CCC1)[C@H]1[C@H](CO)[C@H]2Cn3c(ccc(-c4ccccc4)c3=O)[C@@H]1N2Cc1cocn1` reads 10.7%; that for `Cn1cnc(S(=O)(=O)NC[C@@H]2CC[C@@H]3[C@@H](CN3Cc3nccs3)O2)c1`, 28.5%. As for `C[C@@H]1CCCCO[C@@H](CN(C)S(=O)(=O)c2cn(C)cn2)[C@@H](C)CN([C@@H](C)CO)C(=O)c2cc(NC(=O)Nc3ccc(C(F)(F)F)cc3)ccc2O1`, the figure is -75.5%.

`O=C(c1ccccc1F)N1CC(=O)N2[C@H](C1)[C@H](c1ccc(-c3ccc(F)cc3)cc1)[C@@H]2CO`: the activity change was -63.7%.

As to `O=C(c1cccnc1)N1CC(=O)N2[C@H](CO)[C@H](c3ccc(-c4cccnc4)cc3)[C@@H]2C1`, the activity change was 25.3%. The result for `O=C(Cc1cccnc1)N1CC(=O)N2[C@@H](CO)[C@H](c3ccc(C#CC4CC4)cc3)[C@@H]2C1` reads -6.96%; that for `O=C(c1ccccc1F)N1CC(=O)N2[C@H](CO)[C@@H](c3ccc(-c4cccnc4)cc3)[C@H]2C1`, 21.6%; that for `O=C(C1CCCC1)N1CC(=O)N2[C@H](C1)[C@@H](c1ccc(-c3cccnc3)cc1)[C@@H]2CO`, -88.2% (active). Consider `O=C(C1CCCC1)N1CC(=O)N2[C@@H](CO)[C@@H](c3ccc(-c4cccnc4)cc3)[C@@H]2C1`, for which the activity change was -20.4%.

Consider `CN(C)CC#Cc1ccc([C@@H]2[C@H](CO)N3C(=O)CN(C(=O)Cc4cccnc4)C[C@@H]23)cc1`, for which the activity change was -85.1% (active). The result for `O=C(c1ccccc1F)N1CC(=O)N2[C@H](CO)[C@H](c3ccc(-c4cccnc4)cc3)[C@H]2C1` reads -85.7% (active); that for `O=C(Cc1cccnc1)N1CC(=O)N2[C@H](CO)[C@H](c3ccc(C#CC4CCCC4)cc3)[C@@H]2C1`, -26.7%. Take `COCC(=O)Nc1ccc2c(c1)OC[C@H](C)N(C(=O)Cc1ccccn1)C[C@H](C)[C@@H](OC)CN(C)C2=O`: the activity change is 41.2%.

Take `CO[C@@H]1CN(C)C(=O)c2cc(NS(=O)(=O)c3ccccc3)ccc2OC[C@@H](C)N(C(=O)NC(C)C)C[C@@H]1C`: the activity change was 20.8%. On to `COc1ccc(S(=O)(=O)N(C)C[C@H]2OCCCC[C@H](C)Oc3ccc(NC(=O)CCC(F)(F)F)cc3C(=O)N([C@@H](C)CO)C[C@@H]2C)cc1`, for which the activity change was -55.8%. Take `Cc1ccc(-c2ccc3c(c2)O[C@@H](CN(C)C(=O)NC(C)C)[C@@H](C)CN([C@H](C)CO)S3(=O)=O)cc1`: the activity change was -34.3%. As for `C[C@H]1CCCCO[C@@H](CN(C)C(=O)c2ccccc2)[C@@H](C)CN([C@@H](C)CO)C(=O)c2cc(NS(=O)(=O)c3cccs3)ccc2O1`, the figure is -57.2%; as for `C[C@H]1CN([C@@H](C)CO)C(=O)c2ccccc2-c2ccccc2CO[C@H]1CN(C)C(=O)Nc1ccc(-c2ccccc2)cc1`, -74.8%. On to `CC(=O)N(C)C[C@H]1Oc2cc(C#Cc3ccccc3F)ccc2S(=O)(=O)N([C@@H](C)CO)C[C@H]1C`, for which the activity change is -22.1%.

As to `C[C@@H]1CN([C@H](C)CO)S(=O)(=O)c2ccc(C#Cc3ccncc3)cc2O[C@@H]1CN(C)S(=O)(=O)c1ccc(F)cc1`, the activity change is -83% (active). The result for `C/C=C/c1cnc2c(c1)C(=O)N([C@H](C)CO)C[C@@H](C)[C@H](CN(C)Cc1cccc(C(=O)O)c1)O2` reads 27.8%; that for `CO[C@@H]1CN(C)C(=O)c2cc(NC(=O)C3CCOCC3)ccc2OC[C@H](C)N(Cc2cccnc2)C[C@@H]1C`, 14.9%; that for `CCC(=O)N(C)C[C@H]1Oc2cc(-c3cccc(C#N)c3)ccc2S(=O)(=O)N([C@@H](C)CO)C[C@@H]1C`, 7.55%. Turning to `CCCNC(=O)N1[C@H](CO)[C@H](c2ccccc2)[C@H]1CNC(=O)C1CCCCC1`, the activity change was 6.57%. With `Cc1ccc(S(=O)(=O)Nc2ccc3c(c2)C(=O)N([C@H](C)CO)C[C@H](C)[C@H](CN(C)C(=O)Nc2ccc4c(c2)OCO4)OCCCC[C@@H](C)O3)cc1`, the activity change was 4.19%. With `Cc1noc(C)c1S(=O)(=O)Nc1ccc2c(c1)C(=O)N([C@@H](C)CO)C[C@@H](C)[C@@H](CN(C)S(=O)(=O)c1ccccc1)OCCCC[C@H](C)O2`, the activity change was -22.9%. The result for `C[C@H]1CN([C@@H](C)CO)C(=O)c2ccccc2-c2ccccc2CO[C@H]1CN(C)Cc1ccc(-c2ccccc2)cc1` reads -88.6% (active). As for `COCC(=O)Nc1ccc2c(c1)C(=O)N(C)[C@@H]1CC[C@@H](CC(=O)NCc3cccc(F)c3)O[C@@H]1CO2`, the figure is 5.24%; as for `CC(C)NC(=O)N(C)C[C@H]1OCCCC[C@@H](C)Oc2ccc(NC(=O)C3CCCCC3)cc2C(=O)N([C@H](C)CO)C[C@H]1C`, -37.9%; as for `COc1cccc(C#Cc2ccc([C@H]3[C@@H](CO)N(C(=O)c4ccccn4)[C@H]3C#N)cc2)c1`, -92% (active). On to `CC(C)(C)[S@@](=O)N1Cc2cc(C(=O)N3CCCCC3)nc(-c3cccc(-c4cccc(C#N)c4)c3)c2[C@H]1CCO`, for which the activity change was -13.7%. The result for `CCCNC(=O)c1cc2c(c(-c3cccc(-c4ccc(F)cc4)c3)n1)[C@@H](CCO)N([S@](=O)C(C)(C)C)C2` reads -18.8%; that for `C[C@H](CO)N1C[C@H](C)[C@@H](CN(C)C(=O)Cc2ccccn2)Oc2cc(-c3cccc(C(=O)N(C)C)c3)ccc2S1(=O)=O`, -3.07%. On to `CN(C)CC(=O)Nc1ccc2c(c1)[C@@H]1C[C@H](CC(=O)NCc3ccc(-c4ccccc4)cc3)O[C@@H](CO)[C@@H]1O2`, for which the activity change is -1.93%. In the case of `COc1ccc2c3c([nH]c2c1)[C@@H](CO)N(Cc1ccncc1)CC31CN(C(=O)CN(C)C)C1`, the activity change was -8.59%. The result for `C[C@@H]1CN([C@@H](C)CO)C(=O)Cc2cc(NC(=O)C3CCCCC3)ccc2O[C@@H]1CN(C)Cc1ccc(C(=O)Nc2ccccc2N)cc1` reads -83.7% (active). On to `C[C@@H]1CCCCO[C@@H](CN(C)C(=O)Nc2ccccc2)[C@@H](C)CN([C@H](C)CO)C(=O)c2cc(NC(=O)Nc3ccc(F)cc3)ccc2O1`, for which the activity change was 24.9%. The result for `CCCC#Cc1ccc([C@H]2[C@H]3CN(C(=O)Nc4cccc(F)c4)CC(=O)N3[C@H]2CO)cc1` reads -4.18%; that for `C[C@@H]1CN([C@H](C)CO)C(=O)c2cc(Br)cnc2O[C@@H]1CN(C)Cc1cncnc1`, 25.3%. The result for `Cc1ccc(S(=O)(=O)Nc2ccc3c(c2)CC(=O)N([C@H](C)CO)C[C@@H](C)[C@H](CN(C)Cc2ccc(C(F)(F)F)cc2)O3)cc1` reads 32%; that for `COc1ccc(NC(=O)Nc2cccc3c2O[C@H](CN(C)C(=O)Nc2ccc(F)cc2)[C@@H](C)CN([C@@H](C)CO)C3=O)cc1`, -19.9%; that for `CC(C)NC(=O)Nc1ccc2c(c1)CC(=O)N([C@H](C)CO)C[C@@H](C)[C@@H](CN(C)Cc1ccc(C(=O)Nc3ccccc3N)cc1)O2`, -49.7%. The result for `COc1ccc2c3c([nH]c2c1)[C@@H](CO)N(C(=O)c1ccc(F)cc1)CC31CCN(C(=O)Nc2ccc(F)cc2)CC1` reads -75.4%. Turning to `COC(=O)C[C@H]1CC[C@@H]2[C@@H](COc3ccc(NC(=O)Nc4ccc(Cl)cc4)cc3C(=O)N2C)O1`, the activity change is 9.95%. As for `CCS(=O)(=O)N1CCC2(CC1)CN(Cc1ccc3c(c1)OCO3)[C@H](CO)c1[nH]c3cc(OC)ccc3c12`, the figure is -89.1% (active); as for `C[C@H]1CN([C@@H](C)CO)C(=O)c2cccc(NC(=O)CCCCCC(=O)Nc3ccccc3N)c2O[C@@H]1CN(C)S(=O)(=O)c1cn(C)cn1`, 22.6%; as for `COc1ccc2c3c(n(C)c2c1)[C@@H](CO)N(C(=O)Nc1cccc(F)c1)CC31CCN(Cc2nccs2)CC1`, -73.5%. `CCCNC(=O)[C@@H]1[C@@H](CO)[C@@H]2Cn3c(ccc(-c4ccccc4F)c3=O)[C@H]1N2CC1CC1`: the activity change is 4.78%.

As to `C[C@H](CO)N1C[C@H](C)[C@@H](CN(C)S(=O)(=O)c2ccc([N+](=O)[O-])cc2)OCc2ccccc2-c2c(n(C)c3ccccc23)C1=O`, the activity change is -84.4% (active). As for `CCS(=O)(=O)N1CC2(CN(Cc3cc(F)ccc3F)[C@@H](CO)c3c2c2ccc(OC)cc2n3C)C1`, the figure is -72.9%. The result for `CCCC#Cc1ccc2c(c1)O[C@@H](CN(C)C(=O)c1ccccc1F)[C@H](C)CN([C@H](C)CO)S2(=O)=O` reads -85.1% (active).
